Screens deposited in PubChem by National Center for Advancing Translational Sciences (NCATS).
S16 viability: Cell viability qHTS assay in S16 Pmp22-F2sN cells; S16 Pmp22-F2sN Schwann cells viability, CellTiter-Glo, 24 h; Potency, µM (top dose mostly 57.5 µM), for inactives: at the top dose activity change, negative = cytotoxicity, hits mostly cytotoxic; hit rate 0.48% among 43,000; AID 1508642, 2021; further: potency means the concentration at half of the fitted maximal effect; on the % scale 0 is the no-effect control and ±100 the full control effect; nearly all actives have a fitted effect of over 65% in size
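Rat S16 Schwann reporter line, 24 h treatment with library compounds delivered at 23 nL per well. Cell viability by CellTiter-Glo luminescence.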
p53null 39C tox: qHTS Screen for Compounds that Selectively Target Cancer Cells with p53 Mutations: Cytotoxicity of p53 Null Cells at the Nonpermissive Temperature. H1299 p53-null (neo) cells, 39C, ATPlite viability, 24 h. Potency, µM (doses to about 46.1 µM), without a hit: at the highest dose activity, negative = cell killing, usual class: cytotoxic. hit rate 0.97% among 55,000;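 further: potency means the concentration at half of the fitted maximal effect; 0% = DMSO only and -100% = full killing by 100 µM tamoxifen; nearly all actives have a fitted effect of over 50% in size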
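H1299 lung cancer cells, p53-null (H1299-neo) or expressing p53 A138V (H1299-p53A138V), were plated overnight at 37C, then exposed to compounds at up to 46 uM for 24 hr at 39C. Viability was read by ATP-based luminescence.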
p53null 32C tox: qHTS Screen for Compounds that Selectively Target Cancer Cells with p53 Mutations: Cytotoxicity of p53 Null Cells at the Permissive Temperature. hit rate 0.62% among 55,000. Potency, µM (series often up to 46.1 µM), inactives show at the highest dose activity change, negative = cytotoxicity, most hits filed as cytotoxic. AID 903, 2007. H1299-neo p53 null cells, ATP luminescence, 24 h, 32C;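 further: potency means the concentration at half of the fitted maximal effect; 0% = DMSO only and -100% = full killing by 100 µM tamoxifen; nearly all actives have a fitted effect of over 55% in size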
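AC50 values derive from Hill modelling of qHTS concentration-response data (up to 46 uM) in H1299-neo cells. Cells were treated 24 h at 32C following overnight attachment at 37C; viability was read as cellular ATP.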
PMP22 txn: Cell-based coincidence reporter assay to measure PMP22 gene transcription in S16 Pmp22-F2sN cells - Primary screen | S16 Pmp22-F2sN Schwann cells (luciferase reporters placed in the Pmp22 gene), FLuc/NLuc coincidence luminescence, 24 h | AID 1508649, 2021 | Potency, µM (series often up to 57.5 µM), for inactives: at the highest dose activity change, negative = inhibition, usual class: inhibitors | hit rate 2% among 43,000; active means clear falling dose curves in both reporters; inconclusive means both reporters move, but less clearly or upward; inactive means either reporter flat; the % is the NLuc reporter signal; further: potency means the concentration at half of the fitted maximal effect; on the % scale 0 is the no-effect control and ±100 the full control effect
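Luminescent read-out of sequential FLuc and NLuc signals from a reporter embedded in the Pmp22 3' UTR of S16 Schwann cells, taken after 24 h compound exposure at 37C; compounds reducing both signals score as inhibitors of expression.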
mTORC1 inh: Acumen qHTS Assay for Inhibitors of the mTORC1 Signaling Pathway in MEF (Tsc2-/-, p53-/-) Cells: Sytravon. Tsc2-/- p53-/- MEF, phospho-rpS6 immunofluorescence/PI, 24 h. Potency, µM (series often up to 38.3 µM), for inactives: at the top dose activity change, negative = inhibition, hits mostly inhibitors. hit rate 0.78% among 44,000;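 further: potency means the concentration at half of the fitted maximal effect; plate controls were DMSO for no effect and rapamycin for full effect; nearly all actives have a fitted effect of over 50% in size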
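Compounds act on Tsc2-/-, p53-/- fibroblasts carrying an empty vector for 24 h before fixation and dual staining for phospho-S6 and DNA (propidium iodide). Values are percentages of cells above a rapamycin-defined pS6/PI threshold.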
SKOV3 invasion: Primary qHTS assay for Inhibitors of ovarian cancer metastasis using an organotypic tumor microenvironment (TME) model | SKOV3ip1-GFP adhesion/invasion on 3D omental model, fluorescence | Potency, µM (doses to about 45.8 µM), without a hit: at the top dose activity change, negative = inhibition, hits mostly inhibitors | hit rate 0.1% among 46,000;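 further: potency means the concentration at half of the fitted maximal effect; plate controls were DMSO wells for no effect and tomatine positive control wells for full effect; nearly all actives have a fitted effect of over 65% in size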
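A 3D layer of primary human omental fibroblasts, mesothelial cells, fibronectin and collagen I, grown 48 hr, received SKOV3ip1-GFP cells in serum-free medium plus compounds at 0.36-46 umol/L. After 2 hr RT and 16 hr 37 C, fixed adherent GFP cells were counted; normalized to DMSO and tomatine.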
NLuc saturating: Biochemical NLuc saturation counterscreen for small molecule modulators of PMP22 gene expression - Nano-Glo assay; hit rate 4% among 690; AID 1508638, 2021; Potency, µM (doses to about 57.5 µM), without a hit: top-dose activity change, negative = inhibition, most hits filed as inhibitors; Secreted NLuc enzyme (filtered S16 cell medium), Nano-Glo luminescence; shares compounds with PMP22 txn; further: potency means the concentration at half of the fitted maximal effect; on the % scale 0 is the no-effect control and ±100 the full control effect
NLuc Km counter: Biochemical coelenterazine-based NLuc counterscreen for small molecule modulators of PMP22 gene expression - Km assay. shares compounds with PMP22 txn. secreted NLuc enzyme, coelenterazine luminescence, Km conditions. Potency, µM (top dose mostly 57.5 µM), without a hit: at the top dose activity change, negative = inhibition, most hits filed as inhibitors. hit rate 5% among 690; further: potency means the concentration at half of the fitted maximal effect; on the % scale 0 is the no-effect control and ±100 the full control effect
FLuc ctr PMP22: Biochemical FLuc counterscreen for small molecule modulators of PMP22 gene expression | shares compounds with PMP22 txn | purified P. pyralis FLuc, luminescence, 10 min | Potency, µM (series often up to 57.5 µM), inactives show at the highest dose activity, negative = inhibition, hits mostly inhibitors | 690 tested, under 10 active; further: % of control where 0% means no effect
Target sequence (P08659 whole entry, looked up): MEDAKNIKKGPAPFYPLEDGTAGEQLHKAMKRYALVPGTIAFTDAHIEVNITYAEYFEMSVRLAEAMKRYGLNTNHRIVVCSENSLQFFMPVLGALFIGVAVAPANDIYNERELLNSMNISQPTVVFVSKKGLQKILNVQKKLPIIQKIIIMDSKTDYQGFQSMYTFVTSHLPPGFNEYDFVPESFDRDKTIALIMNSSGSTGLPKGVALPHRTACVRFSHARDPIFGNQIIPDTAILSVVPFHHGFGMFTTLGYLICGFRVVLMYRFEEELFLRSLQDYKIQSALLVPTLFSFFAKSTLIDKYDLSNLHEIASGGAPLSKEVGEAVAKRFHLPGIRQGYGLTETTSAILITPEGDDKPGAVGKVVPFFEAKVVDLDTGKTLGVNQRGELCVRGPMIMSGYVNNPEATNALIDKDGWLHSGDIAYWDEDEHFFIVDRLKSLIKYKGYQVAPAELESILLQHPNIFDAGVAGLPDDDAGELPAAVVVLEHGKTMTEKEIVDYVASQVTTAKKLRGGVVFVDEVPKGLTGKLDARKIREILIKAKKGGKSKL
S16 F2sN tox cnf: Cell viability qHTS assay in S16 Pmp22-F2sN cells - Confirmatory screen; AID 1508641, 2021; hit rate 7% among 690; S16 Schwann cells viability, CellTiter-Glo ATP luminescence, 24 h; Potency, µM (titrated, usually from 57.5 µM), for inactives: top-dose activity change, negative = viability loss, hits mostly cytotoxic; shares compounds with PMP22 txn; further: potency means the concentration at half of the fitted maximal effect; on the % scale 0 is the no-effect control and ±100 the full control effect
PMP22 txn conf: Cell-based coincidence reporter assay to measure PMP22 gene transcription in S16 Pmp22-F2sN cells - Confirmatory screen | hit rate 22% among 690 | Potency, µM (titrated, usually from 57.5 µM), for the others: at the top dose activity change, negative = inhibition, usual class: inhibitors | S16 Schwann cells Pmp22-F2sN, dual luciferase, 24 h | shares compounds with PMP22 txn; active means clear falling dose curves in both reporters; inconclusive means both reporters move, but less clearly or upward; inactive means either reporter flat; the % is the FLuc reporter signal; further: potency means the concentration at half of the fitted maximal effect
PMP22 HiBiT cnf: Cell-based HiBiT reporter assay to measure PMP22 protein expression in S16 Pmp22-HiBiT cells - Confirmatory screen; S16 Schwann cells Pmp22-HiBiT, luminescence, 48 h; 95 tested, under 10 active; shares compounds with PMP22 txn; Potency, µM (doses to about 27.9 µM), for the others: at the top dose activity change, negative = inhibition, most hits filed as inhibitors; AID 1508647, 2021
Target sequence (P25094 whole entry, looked up): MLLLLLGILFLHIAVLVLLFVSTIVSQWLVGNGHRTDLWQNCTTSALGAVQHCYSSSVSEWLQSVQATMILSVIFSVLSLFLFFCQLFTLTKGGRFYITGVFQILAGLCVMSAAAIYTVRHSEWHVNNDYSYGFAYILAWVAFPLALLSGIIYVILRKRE
* hit, by the source's call; i = inactive; ? = inconclusive; . = not tested or not shown. Sampled rows, rich in hits. Any-hit rate of the full collection: about 3.1%. Unless noted, the call rests on the fitted dose curve; in most records, active means well fitted curve in the direction sought with a large enough effect; inconclusive means small, poorly fitted or top-dose-only effect, or another doubt; inactive means no such curve, though single readings can be large; an effect the other way counts as inactive or inconclusive.

SMILES	S16 viability	p53null 39C tox	p53null 32C tox	PMP22 txn	mTORC1 inh	SKOV3 invasion	NLuc saturating	NLuc Km counter	FLuc ctr PMP22	S16 F2sN tox cnf	PMP22 txn conf	others
COc1cccc(NC(=O)N(Cc2c[nH]c3ccccc23)C2CCCCCC2)c1	-26%	?	5%	20µM*	-12%	0%	15µM*	?	1%	14%	?
CCOC(=O)c1ccc(NS(=O)(=O)c2cc(Br)cc3c2N(C(C)=O)C(C)C3)cc1 (configuration not stated)	0%	22%	9%	?	1%	i	.	.	.	.	.
CCOC(=O)N1CCN(Cc2nc3cc(NC(=O)c4ccccc4OC)ccc3n2C(C)C)CC1	?	?	-8%	?	-17%	?	.	.	.	.	.
COc1cc(C2c3c(oc4ccccc4c3=O)C(=O)N2Cc2ccccc2Cl)ccc1O (configuration not stated)	3%	?	-23%	11µM*	3%	10%	-9%	-4%	4%	-8%	?
CCCOc1cccc(C(=O)Nc2cccc(NC(=O)c3ccc(Cl)cc3Cl)c2)c1	?	-4%	-4%	-10%	10%	-7%	.	.	.	.	.
C#CCN(C)CC1=Cc2ccccc2Oc2ccccc21	.	.	.	.	.	-15%	.	.	.	.	.
CCOc1ccc(CN2CCc3nc(N4CCN(c5ccccc5OC)CC4)ncc3C2)cc1OC	-8%	20%	9%	17µM*	0%	-2%	-2%	0%	-1%	-11%	-41%
CCN1CCN(c2cc(C)c3cc(NC(=O)c4cccc(Cl)c4)ccc3n2)CC1	?	22µM*	-5%	?	12µM*	-28%	.	.	.	.	.
COCCN1Cc2cccc(C(=O)Nc3ccc(Cl)cc3Cl)c2C1=O	-26%	3%	-3%	19µM*	-9%	i	?	?	-8%	8%	-44%
Cc1ccc(CNC(=O)c2ccc(Cn3c(=O)c4ccccc4n(CC(=O)Nc4c(C)cc(C)cc4C)c3=O)cc2)cc1	?	?	?	16µM*	1%	i	-9%	9%	6%	?	7.9µM*	PMP22 HiBiT cnf=?
CC=C1NC(=O)[C@H]2CSSCCC=C[C@H](CC(=O)N[C@H](C(C)C)C(=O)N2)OC(=O)[C@H](C(C)C)NC1=O	.	.	.	.	.	-15%	.	.	.	.	.
O=C(c1ccc(F)cc1)N1CCC[C@H](c2nc(-c3ccc(F)cc3)no2)C1	.	.	.	.	.	8%	.	.	.	.	.
Cc1cc(C(C)Nc2ccccc2)c2nc(N3CCOCC3)cc(=O)n2c1 (configuration not stated)	.	.	.	.	.	-12%	.	.	.	.	.
O=C(NCc1ccccc1)c1cccc(Nc2nc3ccccc3n3nnnc23)c1	?	-13%	-5%	13µM*	-3%	6%	-1%	2%	7%	22µM*	14µM*
Cc1c(C(=O)Nc2ccccc2Cl)oc2ccc(S(=O)(=O)N3CCCCC3)cc12	2%	18%	-5%	14µM*	-4%	i	-1%	2%	4%	-4%	?
CC[C@H](Nc1ncnc2nc[nH]c12)c1nc2cccc(F)c2c(=O)n1-c1ccccc1	.	.	.	.	.	-12%	.	.	.	.	.
Cc1ccc(CNC(=O)Cn2c(=O)n(-c3cccc(Cl)c3)c(=O)c3sc4ccccc4c32)cc1	5%	7%	?	9.5µM*	-5%	i	-7%	-3%	-4%	?	?
COCCCNC(=O)C1CCN(C(=O)c2cc3sccc3n2Cc2ccc(Cl)cc2)CC1	?	-5%	1%	?	2%	-16%	.	.	.	.	.
CCCS(=O)(=O)Nc1ccc(F)c(C(=O)c2c[nH]c3ncc(Cl)cc23)c1F	.	.	.	.	.	-9%	.	.	.	.	.
CC1(C)O[C@@H]2C[C@H]3[C@@H]4CCC5=CC(=O)C=C[C@]5(C)[C@@H]4[C@@H](O)C[C@]3(C)[C@]2(C(=O)CO)O1	.	.	.	.	.	1%	.	.	.	.	.
